Results published in PubChem BioAssay (NCATS).
Where “and” joins values, the source holds several entries; their conditions need not be identical. Equal entries are not always repeated. Inconclusive results are not listed. Entries that show only a call come without a potency. Some compounds were tested as several samples or in several runs, with calls that do not always agree. Calls of active or inactive are those of the source. The call rests on the fitted dose curve; in most records, active means well fitted curve in the direction sought with a large enough effect; inconclusive means small, poorly fitted or top-dose-only effect, or another doubt; inactive means no such curve, though single readings can be large; an effect the other way counts as inactive or inconclusive.

Assays:
[1] = biological target: Glutathione peroxidase 1 (Homo sapiens) (UniProt P07203); assay: Primary qHTS Assay for Inhibitors of Recombinant Selenoprotein Glutathione Peroxidase 1 (GPX1) (AID 1845191); further: nearly all actives have a fitted effect of over 65% in size; further: potency means the concentration at half of the fitted maximal effect
Outline: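 GR-coupled readout: NADPH consumption tracked by fluorescence, ex 340/em 450 nm, at t=0 and after 15 min at RT. Final mix 10 nM GPX1, 1 mM GSH, 0.5 mM CHP, 0.5 mM NADPH, 100 nM GR, 0.01% BSA, following 30 min enzyme–compound preincubation.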

[2] = biological target: Phospholipid hydroperoxide glutathione peroxidase GPX4 (Homo sapiens) (UniProt P36969); assay: Primary qHTS Assay for Inhibitors of Recombinant Selenoprotein Glutathione Peroxidase 4 (GPX4) (AID 1845192); further: nearly all actives have a fitted effect of over 65% in size; further: potency means the concentration at half of the fitted maximal effect
Outline: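 Steps: GPX4 plus compound, 30 min RT; add GR/GSH/NADPH master mix; start with cumene hydroperoxide; read 340/450 nm fluorescence at 0 and 15 min. Finals were 200 nM GPX4, 1 mM GSH, 0.5 mM CHP, 0.5 mM NADPH, 100 nM GR.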

[3] = biological target: Luciferin 4-monooxygenase (Photinus pyralis) (UniProt P08659); assay: Primary firefly luciferase (FLuc) qHTS assay for identification of artifact compounds. (AID 1845220); further: nearly all actives have a fitted effect of over 60% in size; further: potency means the concentration at half of the fitted maximal effect
Outline: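 Enzymatic FLuc inhibition assay: compounds pre-exposed to luciferin/ATP (10 uM each) for 15 min, then purified P. pyralis enzyme at 10 nM added. Read-out: luminescence at 5 min.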

[4] = Primary fluorescence-based thiol-reactive (MSTI) qHTS assay for identification of artifact compounds. (AID 1845221); further: nearly all actives have a fitted effect of over 65% in size; further: potency means the concentration at half of the fitted maximal effect
Outline: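 Thiol-reactive compounds detected by quenching of 4 uM MSTI fluorescence (525/598 nm) after 1 h room-temperature dark incubation in PBS pH 7.4, 2% DMSO. qHTS titration; percent inhibition Hill-fitted against Acetyl-MSTI/MSTI controls.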

[5] = test system: Nanoluciferase (engineered Oplophorus gracilirostris luciferase); assay: Primary Nanoluciferase (NLuc) qHTS assay for identification of artifact compounds. (AID 1845222); further: potency means the concentration at half of the fitted maximal effect
Outline: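 S16 cell supernatant NLuc, 1:55; cpds qHTS; 15 min RT dark; Nano-Glo substrate 1:100, 5 min; luminescence; Hill fit of % inhibition.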

[6] = Primary redox qHTS assay for identification of artifact compounds. (AID 1845223)
Outline: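 Redox-cycling detection via DTT (250 uM final) oxidation coupled to Amplex Red (25 uM)/HRP (250 mU/mL) in HBSS. 15 min preincubation plus 30 min after DTT, room temperature. Ex/Em 525/598 nm; 4-parameter Hill fit against DMSO and 10 uM DA3003.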

Sequence of Phospholipid hydroperoxide glutathione peroxidase GPX4 (Homo sapiens) (P36969 whole entry, looked up): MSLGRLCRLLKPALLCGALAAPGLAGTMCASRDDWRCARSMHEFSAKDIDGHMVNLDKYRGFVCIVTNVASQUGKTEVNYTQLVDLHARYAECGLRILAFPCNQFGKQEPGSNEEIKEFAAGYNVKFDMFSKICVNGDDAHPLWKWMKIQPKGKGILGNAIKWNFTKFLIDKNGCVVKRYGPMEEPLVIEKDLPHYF
Sequence of Glutathione peroxidase 1 (Homo sapiens) (P07203 whole entry, looked up): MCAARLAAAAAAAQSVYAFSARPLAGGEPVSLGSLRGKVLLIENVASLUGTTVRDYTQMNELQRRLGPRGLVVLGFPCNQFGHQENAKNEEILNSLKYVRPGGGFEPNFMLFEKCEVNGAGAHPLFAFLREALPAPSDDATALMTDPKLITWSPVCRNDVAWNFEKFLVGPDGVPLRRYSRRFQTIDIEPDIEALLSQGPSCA

| SMILES | Potency [1] | Potency [2] | Potency [3] | Potency [4] | Potency [5] | outcome [6] |
| --- | --- | --- | --- | --- | --- | --- |
| CN(C)c1nc(Cc2ccc(NC(=O)c3ccc(C(F)(F)F)cc3)cc2)nc(N(C)C)c1CC(=O)O | inactive | inactive | inactive | inactive | inactive |  |
| c1cc(OCCN2CCCCC2)cc(-c2n[nH]c3ccc(-c4ncn[nH]4)cc23)c1 | inactive | inactive | inactive | inactive | inactive | inactive |
| O=C1C(c2c(O)[nH]c3ccccc23)=Nc2ccccc21 | inactive | inactive | inactive | 0.184 µM (active) | inactive | inactive |
| C[C@@H](NC(=O)c1ncnc(N)c1Cl)c1ncc(C(=O)Nc2cc(C(F)(F)F)c(Cl)cn2)s1 | inactive | inactive | inactive | inactive | inactive | inactive |
| NC(=O)c1noc([C@H](CCCC2CCCCC2)CC(=O)NO)n1 | inactive | inactive | inactive | inactive | inactive | inactive |
| COc1cc(F)c(C(C)C)cc1-c1ccc(C(F)(F)F)cc1CN1C(=O)O[C@H](c2cc(C(F)(F)F)cc(C(F)(F)F)c2)[C@@H]1C | inactive | inactive |  |  |  |  |
| C[C@@H](N)c1ccc(C(=O)Nc2ccnc3[nH]ccc23)cc1 | inactive | inactive | inactive | inactive | inactive | inactive |
| CCCCC(F)(F)[C@@]1(O)CC[C@H]2[C@H](CC(=O)[C@@H]2CCCCCCC(=O)O)O1 | inactive | inactive | inactive | inactive | inactive |  |
| CC1(COc2ccc3c(c2)ncn3-c2ccc3cccc(N4CCC(N)CC4)c3n2)COC1 | inactive | inactive | inactive | inactive | inactive |  |
| CCN1C[C@H](C)n2c(c(O)c3c(=O)n(Cc4ccc(F)c(Cl)c4)nc(C(=O)NC)c32)C1=O | inactive | inactive | inactive | 29.9 µM (active) | inactive | inactive |
| CCN(CCO)CCCOc1ccc2c(Nc3cc(CC(=O)Nc4cccc(F)c4)[nH]n3)ncnc2c1 | inactive | inactive | inactive | inactive | inactive | inactive |
| O=C1NC(=O)C(c2cnc3ccccn23)=C1c1cn2c3c(cccc13)CN(C(=O)N1CCOCC1)CC2 | inactive | inactive | inactive |  |  |  |
| CC(C)(C)c1nc(-c2cccc(NS(=O)(=O)c3c(F)cccc3F)c2F)c(-c2ccnc(N)n2)s1 | inactive | inactive and 12.8 µM (active) and 11.2 µM (active) | inactive | inactive | inactive |  |
| COc1cc2ncnc(Nc3cc(Br)c(O)c(Br)c3)c2cc1OC | inactive | inactive | inactive | 6.7 µM (active) | inactive | inactive |
| COc1nccc(-c2c(-c3ccc(F)cc3)ncn2C2CCC(O)CC2)n1 (configuration not stated) | inactive | inactive | inactive | inactive | inactive |  |
| Cc1ccc2c(=O)c3cccc(CC(=O)O)c3oc2c1C | inactive | inactive |  |  |  |  |
| CNC(=O)c1ccc2c(C(=Nc3cccc(CN(C)C)c3)c3ccccc3)c(O)[nH]c2c1 | inactive | inactive | inactive | inactive | inactive | inactive |
| CCCCn1c(=O)n(Cc2ccccc2F)c(=O)c2[nH]c(Cc3ccc(NC(C)=O)cc3)nc21 | inactive | inactive | inactive | inactive | 13.5 µM (active) | inactive |
| O=C(CC12CC3CC(CC(C3)C1)C2)Nc1cccc2nc(NCCNCCO)ccc12 | inactive | inactive | inactive | inactive | inactive |  |
| CC(NCCc1ccc(O)cc1)C(O)c1ccc(O)cc1 (configuration not stated) | inactive | inactive |  |  |  |  |
| COc1ccc(-c2ccc3ncc4c(c3c2)n(-c2ccc(N3CCNCC3)c(C(F)(F)F)c2)c(=O)n4C)cn1 | inactive | inactive | inactive | inactive | inactive |  |
| CN1CCC(COc2cnc(-c3cccc(Cn4nc(-c5cccc(C#N)c5)ccc4=O)c3)nc2)CC1 | inactive | inactive | inactive | inactive | inactive | inactive |
| CCN1CCC(n2cc(CNc3cc(Cl)c4ncc(C#N)c(Nc5ccc(F)c(Cl)c5)c4c3)nn2)CC1 | 1.15 µM (active) | inactive | inactive | inactive | inactive |  |
| Cn1c(=O)c(-c2c(Cl)cccc2Cl)cc2cnc(Nc3cccc(C(=O)O)c3)nc21 | inactive | inactive | 0.379 µM (active) | inactive | inactive | inactive |
| CNC1CCC(N(Cc2cccc(-c3ccncc3)c2)C(=O)c2sc3ccccc3c2Cl)CC1 (configuration not stated) | inactive | inactive | inactive | inactive | inactive |  |
| CC1=C(C(=O)Nc2cc3cn[nH]c3cc2F)C(c2ccc(C(F)(F)F)cc2)CC(=O)N1 (configuration not stated) | inactive | inactive | inactive | inactive | inactive | inactive |
